# Bioassay records: PubChem, several laboratories
# EphB4 ephrin blk: EphB4-ephrin-B2 interaction antagonists, primary screen, biochemical, TNYL-RAW peptide probe, fluorescence polarization | 97,000 compounds, 0.15% hits | Ephrin type-B receptor 4 (Homo sapiens), P54760 | inhibition, % at 7 µM | EphB4 LBD / TNYL-RAW-Alexa532 peptide;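 active means inhibition above the screen-wide mean inhibition plus 3 SD, cut at about 15% in these data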;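 further: 0% = DMSO wells and 100% = excess unlabeled TNYL-RAW peptide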
# D1 allo mod: D1 CRE-luciferase signal change, two-sided – cell-based, HEK293 D1, dopamine EC30, D1 allosteric modulator project, primary screen | 58,000 compounds, 5.9% hits | dopamine EC30 potentiation; actives deviate in either direction | B-score at 10 µM | D(1A) dopamine receptor (Homo sapiens), P21728;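 active means luminescence count or its row- and column-corrected plate score outside the 99.7% band of the plate's sample wells, on either side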
# hDAT+cocaine: changed hDAT dopamine uptake under cocaine IC80, either direction, primary screen, cocaine antagonist project, cell-based, LLC-PK1 hDAT, [14C]-dopamine uptake, MLSMR; AID 449768, 2010; 110,000 compounds, 1.3% hits; B-score at 10 µM; LLC-PK1 hDAT cells, [14C]-dopamine uptake with cocaine IC80; actives deviate in either direction; Sodium-dependent dopamine transporter (Homo sapiens), Q01959;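 active means Z score or B-score, a plate-position-corrected score, falls beyond the plate's 99.7% confidence bounds, in either direction; inactive means both scores lie inside the 99.7% bounds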;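 further: scored against the spread of the other compound wells on the same plate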
# Target sequence (Q01959 whole entry, looked up): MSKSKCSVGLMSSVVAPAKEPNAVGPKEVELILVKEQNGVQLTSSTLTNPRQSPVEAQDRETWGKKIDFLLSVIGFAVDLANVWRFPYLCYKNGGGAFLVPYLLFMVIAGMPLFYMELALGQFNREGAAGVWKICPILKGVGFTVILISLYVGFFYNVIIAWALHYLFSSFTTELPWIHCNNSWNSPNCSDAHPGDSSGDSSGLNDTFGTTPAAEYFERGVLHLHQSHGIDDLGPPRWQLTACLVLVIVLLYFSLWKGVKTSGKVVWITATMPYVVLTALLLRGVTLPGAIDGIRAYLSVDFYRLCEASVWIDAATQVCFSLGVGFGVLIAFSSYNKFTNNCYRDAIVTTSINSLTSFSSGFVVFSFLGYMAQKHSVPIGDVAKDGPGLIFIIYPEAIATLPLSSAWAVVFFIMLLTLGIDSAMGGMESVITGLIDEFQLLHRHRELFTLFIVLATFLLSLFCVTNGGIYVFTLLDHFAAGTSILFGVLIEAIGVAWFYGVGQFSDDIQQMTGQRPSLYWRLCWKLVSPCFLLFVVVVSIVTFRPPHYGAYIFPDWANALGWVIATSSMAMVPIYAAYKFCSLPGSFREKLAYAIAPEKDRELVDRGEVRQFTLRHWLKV
# D1 PAM confirm: D1 receptor positive allosteric modulators, retest, confirmation, cell-based, HEK293 D1, CRE-luciferase, duplicate; AID 642, 2007; 2,200 compounds, 88% hits; luminescence at 10 µM; dopamine EC30 potentiation; active compounds read high; shares compounds with D1 allo mod;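 active means luminescence in either of two replicates above the same-plate mean plus 3 SD of the low-dose dopamine control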
# D1 no dopamine: D1 receptor agonism without dopamine, confirmation, mechanism study for D1 allosteric modulator project, cell-based, HEK293 D1, CRE-luciferase, secondary assay 1; luminescence at 10 µM; 1,900 compounds, 0.8% hits; shares compounds with D1 allo mod; luminescence, no dopamine; active compounds read high; AID 646, 2007; in the data active means luminescence above about 3900
# Isoprot counter: alters isoproterenol CRE-luciferase response in HEK293 cells | calls only at 10 µM | HEK293 D1 CRE-luciferase, isoproterenol EC30 counter-screen | 2,200 compounds, 63% hits | shares compounds with D1 allo mod;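 active means luminescence in either replicate above plate mean of wells with a partly effective reference agonist dose plus 3 SD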;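 further: isoproterenol raises cAMP through native beta-adrenoceptor Gs so signal bypasses D1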
# * marks the source's active call; other numbers are inactive results; i = inactive; nt = no result shown; + = active, no number. The sample as a whole holds a higher share of hits than the screen did.
SMILES,EphB4 ephrin blk,D1 allo mod,hDAT+cocaine,D1 PAM confirm,D1 no dopamine,Isoprot counter
Cc1ccc2nc(Nc3ccccc3)c(/C=N/O)c(=O)n2c1,-2.8,10.3*,0.355,17088*,1488,+
CC1CC(C)CN(c2nc3c(c(=O)[nH]c(=O)n3C)n2CCSc2nc3ccccc3o2)C1 (stereo unspecified),nt,0.0153,nt,nt,nt,nt
CC1(C)CCC23CC[C@]4(C)C(OC2=O)(C3C1)[C@H]1O[C@H]1C1[C@@]2(C)CC[C@@H](O)C(C)(C)C2CC[C@]14C (stereo partly specified),nt,nt,-0.668,nt,nt,nt
Cc1ccc(Nc2nc(N)nc(CN3CCN(C)CC3)n2)cc1C,1.4,0.0585,-0.0209,nt,nt,nt
Cc1ccc(NC(=O)CSc2nnc(Cc3cccn3C)n2-c2ccc(F)cc2)c(C)c1,-3.5,-0.465,-0.966,nt,nt,nt
O=C(NC1CC1)C1=C[C@H](c2ccc(C(F)(F)F)cc2)C[C@H](OCc2ccc(CO)cc2)O1,nt,nt,0.466,nt,nt,nt
Nc1nonc1-n1nnc(C(=O)c2ccccc2)c1-c1ccccc1,2.1,4.29*,-0.397,9084*,1920,i
COC(=O)C1NC(=O)N2C(C(=O)OC)C(C)(C)S[C@H]12 (stereo partly specified),nt,nt,-0.345,nt,nt,nt
C=CCOC(=O)C1=C[C@@H](c2csc3ccccc23)C[C@@H](OCCCCO)O1,nt,nt,1.64,nt,nt,nt
CCc1[nH]nc2c1C(c1ccc(Br)s1)C(C#N)=C(N)O2 (stereo unspecified),4.8,nt,1.18,nt,nt,nt
CC1C=Cc2ccccc2N1C(=O)c1ccccc1 (stereo unspecified),3.9,4*,-0.437,9976*,1476,i
Cc1nn(C(=O)c2cccs2)c(N)c1-c1ccccc1,nt,-0.807,-0.474,nt,nt,nt
COc1ccc(NC(=O)Cn2nc(C(F)(F)F)c3c2CCCC3)cc1OC,-6.1,nt,0.203,nt,nt,nt
COc1ccc(OC)c2sc(NC(=O)C3CC3)nc12,-7.4,3.94*,-0.017,10100*,nt,i
CCOc1ccc(NC(=O)CCn2c(=O)[nH]c3ccsc3c2=O)cc1,4.3,nt,-0.444,nt,nt,nt
COC(=O)c1ccc(CSc2nc3ccccc3c(=O)n2-c2ccccc2)o1,-5.1,nt,1.14,nt,nt,nt
COc1cc(C(=O)N2CCN(c3cc(Cl)ccc3Cl)CC2)cc(OC)c1OC,4.3,6.53*,-0.0115,10496*,1588,+
O=C(Nc1cc(Cl)cc(Cl)c1)c1ccc(Cn2c(=O)[nH]c3ccsc3c2=O)cc1,nt,nt,-1.28,nt,nt,nt
CC1(C)Cc2nc(-c3ccccc3)n3cnnc3c2CO1,nt,9.47*,-0.041,13436*,1760,+
Cc1cc(Oc2ccccc2)nc(-c2ccccc2)n1,-4.8,2.71*,-1.38,6804*,1624,+
c1ccc(-c2nnc(C3CC(c4ccncc4)=NO3)o2)cc1 (stereo unspecified),nt,nt,-0.0568,nt,nt,nt
Cc1ccc(CSCCNC(=O)c2ccc(Cl)c(S(=O)(=O)N3CCOCC3)c2)cc1,1.8,nt,-0.0302,nt,nt,nt
Cc1cc(S(=O)(=O)Nc2ccc(F)cc2)c(C)s1,2.3,nt,-0.195,nt,nt,nt
CCCc1nc2oc3c(NCCOCCO)ncnc3c2c2c1COC(C)(C)C2,nt,13.7*,1.35,18640*,nt,+
COc1ccc(-c2ccc(=O)n(CC(=O)Nc3cccc(O)c3)n2)cc1OC,4.4,28.7*,0.339,4824,1660,i
SMILES,EphB4 ephrin blk,D1 allo mod,hDAT+cocaine,D1 PAM confirm,D1 no dopamine,Isoprot counter
CCC(=O)NC(C)C(c1cccs1)N1CCN(Cc2ccccc2)CC1 (stereo unspecified),-0.6,nt,-0.182,nt,nt,nt
Cn1c(=O)oc2cc(S(=O)(=O)NCc3ccco3)ccc21,-7.3,0.78,-1.53,nt,nt,nt
CC(=O)Nn1cc2c(c1-c1ccccc1)c(=O)n(C)c(=O)n2C,-5.8,1.28,-0.298,nt,nt,nt
Oc1ccc(-c2nc3cnccn3c2Nc2ccc3c(c2)OCCO3)cc1,-4.3,2.84*,nt,9088*,1484,+
CCOC(=O)C(C)Sc1nc2c(c(=O)[nH]c(=O)n2C)n1Cc1ccc(Cl)cc1 (stereo unspecified),nt,4.84,-0.152,nt,nt,nt
CCO[C@H]1OC(C(=O)N2CCOCC2)=C[C@@H](c2ccc(Br)cc2)[C@@H]1CCCO,nt,nt,-0.399,nt,nt,nt
N#CC(c1ccc(Cl)cc1)c1ccc(Cl)nn1 (stereo unspecified),2.4,nt,-0.613,nt,nt,nt
Fc1ccc(-n2nnc(-c3ccnc4ccccc34)n2)cc1,nt,nt,0.273,nt,nt,nt
CCOC(=O)c1nnc(-c2ccc(C)cc2)nc1Oc1ccccc1Cl,6.5,nt,-0.139,nt,nt,nt
CCOC(=O)c1c(C)oc2c1c(C=NCC1CCCO1)c(O)c1ccccc12 (stereo unspecified),-6.5,0.119,-0.579,nt,nt,nt
Nc1nnc(-c2ccccc2)c(-c2ccccc2)n1,2.5,19.8*,0.0612,20640*,1704,+
CC(=O)N1CCN(Cc2nc3cc(NC(=O)c4ccccc4C)ccc3n2C)CC1,-7.4,nt,-0.405,nt,nt,nt
Cc1cccc(NC(=O)CCc2ccc(S(=O)(=O)NC3CCCCC3)cc2)c1,6.4,nt,0.943,nt,nt,nt
Sc1oc(-c2ccccc2)cc1C=Nc1ccccc1,-2.0,nt,0.555,nt,nt,nt
O=C(NCc1ccco1)c1cccnc1-c1nc2ccccc2s1,1.5,5.93*,nt,11260*,1740,+
CCOC(=O)c1sc(=S)n(CC)c1N,nt,5.12*,-0.403,10812*,1584,i
Cc1cc(N2CCCCC2)nc2ccc(NC(=O)c3ccc(Br)o3)cc12,2.6,nt,0.409,nt,nt,nt
CCc1nc(N)c(C#N)c(-c2ccncc2)c1C,-0.5,4.35*,-0.0103,15468*,1728,i
C=C1CCN(C(C(=O)OC)C(C)C)S(=O)(=O)c2ccccc21 (stereo unspecified),nt,nt,-0.795,nt,nt,nt
COC(=O)c1ccc(COc2nc(C)cc(C)c2C#N)o1,2.1,3.59*,-0.2,11580*,1524,i
Cc1cc(C(=O)Nc2ccc(S(=O)(=O)Nc3onc(C)c3C)cc2)c(C)o1,1.9,2.93*,0.404,8272*,1556,+
CC(C)(C)C(=O)NC(=S)Nc1ccccc1C(=O)Nc1ccccc1,2.4,nt,-0.0201,nt,nt,nt
CCN1C(=O)N(C)[C@@H](c2ccccc2)C(C(=O)OC)=C1C,nt,nt,-0.2,nt,nt,nt
CC(C)CCNS(=O)(=O)c1ccc(-c2ccc(S(=O)(=O)NCCC(C)C)cc2)cc1,1.8,nt,1.07,nt,nt,nt
COc1ccc(/C=N/O)cc1COc1ccc(NC(C)=O)cc1,-1.0,4.68*,0.525,6740*,1564,+
COc1cc(C(=O)N2CCN(c3cccc(C)c3C)CC2)cc(OC)c1OC,-7.5,1.67,-0.455,nt,nt,nt
O=C(Oc1ccccc1Cl)c1ccc(-n2cncn2)nc1,-5.5,nt,-1.62,nt,nt,nt
CCOC(=O)c1c(C)oc2c1c(C=NCc1ccccn1)c(O)c1ccccc12,nt,4.17*,-0.0303,12568*,1616,i
CCCCSc1nnc(CSc2nc3nc(C)cc(C)n3n2)o1,2.5,nt,-0.791,nt,nt,nt
COc1ccc(CCn2c(N)cc(=O)[nH]c2=S)cc1OC,4.4,11.1*,0.0693,16604*,1548,+
